Laboratory results published in PubChem BioAssay AID1159580 (chemical genetic matrix, 2015).
Where “and” joins values, the source holds several entries; their conditions need not be identical. Equal values may be shown once. About 2,000 (36%) of roughly 5,500 compounds were called active. Roughly 18% stayed inconclusive and do not appear here. Cut-off read from the data, not from the text of the source: active = normalized growth mostly below about 0.91 (no sharp cut-off); inconclusive = no clear call, values can overlap the other calls; inactive = mostly above about 0.92. The list shows a part of the results.

Assay: chemical genetic growth profiling, strain panel (AID 1159580);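 note: tested at 20 µM; growth read once vehicle control cultures reached saturation at 30 °C; 1 = growth at the plate median or of vehicle wells; lower values mean less growth of the strain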
Details: S. cerevisiae deletion strains, growth OD
[1] = locus YAR019C, strain CDC15, stronger effect = lower value
[2] = locus YBL105C, strain PKC1, stronger effect = lower value
[3] = locus YBR135W, strain CKS1, stronger effect = lower value
[4] = locus YBR136W, strain MEC1, stronger effect = lower value
[5] = locus YBR160W, strain CDC28, stronger effect = lower value
[6] = locus YDL017W, strain CDC7, stronger effect = lower value
[7] = locus YDL028C, strain MPS1, stronger effect = lower value
[8] = locus YDL101C, strain DUN1, stronger effect = lower value
[9] = locus YDL108W, strain KIN28, stronger effect = lower value
[10] = locus YDL132W, strain cdc53, stronger effect = lower value
[11] = locus YDL214C, strain PRR2, stronger effect = lower value
[12] = locus YDR052C, strain DBF4, stronger effect = lower value
[13] = locus YDR054C, strain cdc34, stronger effect = lower value
[14] = locus YDR226W, strain ADK1, stronger effect = lower value
[15] = locus YDR477W, strain SNF1, stronger effect = lower value
[16] = locus YER123W, strain YCK3, stronger effect = lower value
[17] = locus YER133W, strain GLC7, stronger effect = lower value
[18] = locus YFL009W, strain cdc4, stronger effect = lower value
[19] = locus YFL029C, strain CAK1, stronger effect = lower value
[20] = locus YFR003C, strain YPI1, stronger effect = lower value
[21] = locus YFR019W, strain FAB1, stronger effect = lower value
[22] = locus YFR028C, strain CDC14, stronger effect = lower value
[23] = locus YGR040W, strain KSS1, stronger effect = lower value
[24] = locus YGR052W, strain FMP48, stronger effect = lower value
[25] = locus YGR092W, strain DBF2, stronger effect = lower value
[26] = locus YHR030C, strain SLT2, stronger effect = lower value
[27] = locus YHR079C, strain IRE1, stronger effect = lower value
[28] = locus YHR082C, strain KSP1, stronger effect = lower value
[29] = locus YHR205W, strain SCH9, stronger effect = lower value
[30] = locus YIL147C, strain SLN1, stronger effect = lower value
[31] = locus YJL095W, strain BCK1, stronger effect = lower value
[32] = locus YJL128C, strain PBS2, stronger effect = lower value
[33] = locus YJL157C, strain FAR1, stronger effect = lower value
[34] = locus YJR016C, strain ILV3, stronger effect = lower value
[35] = locus YJR066W, strain TOR1 (second series), stronger effect = lower value
[36] = locus YJR066W, strain TOR1, stronger effect = lower value
[37] = locus YKL048C, strain ELM1, stronger effect = lower value
[38] = locus YKL067W, strain YNK1, stronger effect = lower value
[39] = locus YKL101W, strain HSL1, stronger effect = lower value
[40] = locus YKL193C, strain SDS22, stronger effect = lower value
[41] = locus YKL203C, strain TOR2, stronger effect = lower value
[42] = locus YLR113W, strain HOG1, stronger effect = lower value
[43] = locus YLR133W, strain CKI1, stronger effect = lower value
[44] = locus YLR403W, strain SFP1, stronger effect = lower value
[45] = locus YML070W, strain DAK1, stronger effect = lower value
[46] = locus YMR001C, strain CDC5, stronger effect = lower value
[47] = locus YMR205C, strain PFK2 (second series), stronger effect = lower value
[48] = locus YMR277W, strain FCP1, stronger effect = lower value
[49] = locus YNL006W, strain LST8, stronger effect = lower value
[50] = locus YNL020C, strain ARK1, stronger effect = lower value
[51] = locus YNL161W, strain CBK1, stronger effect = lower value
[52] = locus YNL183C, strain NPR1, stronger effect = lower value
[53] = locus YNL207W, strain RIO2, stronger effect = lower value
[54] = locus YNL222W, strain SSU72, stronger effect = lower value
[55] = locus YNL307C, strain MCK1 (second series), stronger effect = lower value
[56] = locus YOL078W, strain AVO1, stronger effect = lower value
[57] = locus YOL136C, strain PFK27, stronger effect = lower value
[58] = locus YOR061W, strain CKA2, stronger effect = lower value
[59] = locus YOR119C, strain RIO1, stronger effect = lower value
[60] = locus YOR231W, strain MKK1, stronger effect = lower value
[61] = locus YOR329C, strain SCD5, stronger effect = lower value
[62] = locus YPL031C, strain PHO85, stronger effect = lower value
[63] = locus YPL153C, strain RAD53, stronger effect = lower value
[64] = locus YPL204W, strain HRR25, stronger effect = lower value
[65] = locus YPL209C, strain IPL1, stronger effect = lower value
[66] = locus YPL256C, strain CLN2, stronger effect = lower value
[67] = locus YPR025C, strain CCL1, stronger effect = lower value
[68] = locus YPR106W, strain ISR1, stronger effect = lower value
[69] = locus YPR111W, strain DBF20, stronger effect = lower value
[70] = strain NNK1, stronger effect = lower value
[71] = strain TSCII, stronger effect = lower value
[72] = locus YAL013W, strain DEP1, stronger effect = lower value
[73] = locus YMR263W, strain SAP30, stronger effect = lower value
[74] = locus YNL128W, strain TEP1, stronger effect = lower value
[75] = locus YNL153C, strain GIM3, stronger effect = lower value
[76] = locus YNL322C, strain KRE1, stronger effect = lower value
[77] = locus YPL241C, strain CIN2, stronger effect = lower value
[78] = locus YAL040C, strain CLN3, stronger effect = lower value
[79] = locus YCL061C, strain MRC1 (second series), stronger effect = lower value
[80] = locus YDR363W, strain ESC2, stronger effect = lower value
[81] = locus YER002W, strain NOP16, stronger effect = lower value
[82] = locus YGR229C, strain SMI1, stronger effect = lower value
[83] = locus YNL175C, strain NOP13, stronger effect = lower value
[84] = locus YNL197C, strain WHI3, stronger effect = lower value
[85] = locus YNL224C, strain SQS1, stronger effect = lower value
[86] = locus YOR083W, strain WHI5 (second series), stronger effect = lower value

Measured: normalized growth

Clc1cc(Cl)cc(-c2nc(SCc3ccc(Cl)cc3Cl)n[nH]2)c1
active: [26] 0.356 | [42] 0.772 | [66] 0.835
inactive: [1] 0.991 | [2] 0.99 | [3] 0.982 | [4] 0.998 | [5] 0.991 | [6] 0.987 | [7] 0.995 | [8] 1 | [9] 0.986 | [10] 0.981 | [11] 0.913 | [12] 0.998 | [13] 0.984 | [14] 0.992 | [15] 0.938 | [16] 0.908 | [17] 0.968 | [18] 0.981 | [19] 0.995 | [20] 0.995 | [21] 0.901 | [22] 1 | [23] 0.964 | [24] 0.937 | [25] 0.839 | [27] 0.845 | [28] 0.911 | [29] 0.829 | [30] 0.992 | [31] 0.81 | [32] 0.964 | [33] 0.942 | [34] 0.987 | [35] 0.98 | [36] 0.893 | [37] 0.964 | [38] 0.882 | [39] 0.891 | [40] 0.985 | [41] 1.05 | [43] 0.924 | [44] 0.963 | [45] 0.92 | [46] 0.988 | [47] 0.927 | [48] 0.983 | [49] 0.965 | [50] 0.914 | [51] 0.991 | [52] 0.916 | [53] 0.983 | [54] 0.987 | [55] 0.864 | [56] 0.985 | [57] 0.893 | [58] 0.756 | [59] 0.956 | [60] 0.873 | [61] 0.986 | [62] 0.927 | [63] 0.889 | [64] 0.915 | [65] 0.985 | [67] 0.98 | [68] 0.981 | [69] 0.948 | [70] 0.981 | [71] 0.993

Cc1noc(C)c1-c1nc(-c2cc(C(F)(F)F)cc(C(F)(F)F)c2)no1
inactive: [72] 1.02 | locus YBR229C, strain ROT2, stronger effect = lower value 1.01 | locus YCL061C, strain MRC1, stronger effect = lower value 0.992 | [8] 1.02 | locus YDL134C, strain PPH21, stronger effect = lower value 1.01 | locus YDR150W, strain NUM1, stronger effect = lower value 0.983 | locus YEL061C, strain CIN8, stronger effect = lower value 1.01 | locus YGR078C, strain PAC10, stronger effect = lower value 1.01 | [26] 1.03 | locus YHR087W, strain rtc3, stronger effect = lower value 1 | locus YJL187C, strain SWE1, stronger effect = lower value 1 | locus YJR043C, strain POL32, stronger effect = lower value 1 | locus YJR075W, strain HOC1, stronger effect = lower value 0.999 | locus YLR039C, strain RIC1, stronger effect = lower value 1.06 | locus YLR058C, strain SHM2 (second series), stronger effect = lower value 0.993 | locus YLR085C, strain ARP6, stronger effect = lower value 1.03 | locus YLR262C, strain YPT6, stronger effect = lower value 1.03 | locus YML094W, strain GIM5, stronger effect = lower value 1.07 | locus YMR219W, strain ESC1, stronger effect = lower value 0.998 | [73] 0.981 | locus YMR307W, strain GAS1, stronger effect = lower value 0.99 | [74] 1.02 | [75] 1 | locus YNL298W, strain CLA4 (second series), stronger effect = lower value 1 | [76] 1.01 | locus YNR030W, strain Alg12, stronger effect = lower value 1.03 | locus YPL055C, strain LGE1, stronger effect = lower value 1.05 | [77] 1.01 | locus YPR135W, strain CTF4, stronger effect = lower value 1.07

CSc1n[nH]c(-c2cc(C(F)(F)F)cc(C(F)(F)F)c2)n1
active: [26] 0.671 | [42] 0.615 | [66] 0.709
inactive: [1] 0.939 | [2] 0.952 | [3] 0.946 | [4] 0.948 | [5] 0.939 | [6] 0.955 | [7] 0.939 | [8] 0.973 | [9] 0.918 | [10] 0.955 | [11] 0.892 | [12] 0.977 | [13] 0.938 | [14] 0.942 | [15] 0.895 | [16] 0.892 | [17] 0.935 | [18] 0.92 | [19] 0.918 | [20] 0.953 | [21] 0.979 | [22] 0.936 | [23] 0.893 | [24] 0.92 | [25] 0.894 | [27] 0.82 | [28] 0.914 | [29] 0.785 | [30] 0.941 | [31] 0.791 | [32] 0.859 | [33] 0.938 | [34] 0.947 | [35] 0.939 | [36] 0.859 | [37] 0.904 | [38] 0.887 | [39] 0.853 | [40] 0.939 | [41] 1 | [43] 0.904 | [44] 0.927 | [45] 0.878 | [46] 0.937 | [47] 0.925 | [48] 0.921 | [49] 0.945 | [50] 0.897 | [51] 0.948 | [52] 0.868 | [53] 0.947 | [54] 0.927 | [55] 0.856 | [56] 0.953 | [57] 0.84 | [58] 0.937 | [59] 0.942 | [60] 0.776 | [61] 0.95 | [62] 0.885 | [63] 0.887 | [64] 0.864 | [65] 0.952 | [67] 0.946 | [68] 0.929 | [69] 0.952 | [70] 0.917 | [71] 0.937

Fc1cccc(Cl)c1CSc1n[nH]c(-c2cc(C(F)(F)F)cc(C(F)(F)F)c2)n1
inactive: [1] 0.973 | [2] 0.981 | [3] 0.981 | [4] 0.982 | [5] 0.977 | [6] 0.987 | [7] 0.961 | [8] 0.986 | [9] 0.97 | [10] 0.975 | [11] 0.916 | [12] 0.994 | [13] 0.973 | [14] 0.971 | [15] 0.891 | [16] 0.918 | [17] 0.939 | [18] 0.961 | [19] 0.973 | [20] 0.977 | [21] 0.913 | [22] 0.973 | [23] 0.898 | [24] 0.925 | [25] 0.914 | [27] 0.836 | [28] 0.871 | [29] 0.821 | [30] 0.98 | [31] 0.79 | [32] 0.957 | [33] 0.926 | [34] 0.981 | [35] 0.918 | [36] 0.873 | [37] 0.974 | [38] 0.916 | [39] 0.889 | [40] 0.975 | [41] 1.01 | [43] 0.902 | [44] 0.926 | [45] 0.907 | [46] 0.97 | [47] 0.937 | [48] 0.959 | [49] 0.983 | [50] 0.905 | [51] 0.976 | [52] 0.933 | [53] 0.978 | [54] 0.965 | [55] 0.744 | [56] 0.976 | [57] 0.878 | [58] 0.911 | [59] 0.943 | [60] 0.846 | [61] 0.983 | [62] 0.896 | [63] 0.894 | [64] 0.868 | [65] 0.979 | [67] 0.981 | [68] 0.97 | [69] 0.945 | [70] 0.96 | [71] 0.972
active: [26] 0.372 | [42] 0.773 | [66] 0.811

NN=C(N)N
inactive: [72] 1.03 and 1.01 | [78] 0.987 and 0.992 | [79] 1 | [80] 1.03 | [81] 1.03 and 0.995 | [82] 1.03 | [73] 1.01 | [75] 1.01 | [83] 1.02 and 1.01 | [84] 1.01 | [85] 0.993 and 1.03 | [86] 1.02 and 1.01 | [77] 1.01

CCN(CC)c1ncnc2c1ncn2[C@@H]1O[C@H](COP(=O)(O)OP(=O)(O)C(Br)(Br)P(=O)(O)O)[C@@H](O)[C@H]1O
inactive: [78] 1.05 | [79] 1 | [80] 0.937 | [81] 1 | [82] 0.992 | [73] 0.991 | [74] 1 | [83] 0.992 | [84] 0.977 | [85] 0.971 | [76] 0.995 | [86] 0.979 | [77] 1.01
